A selection: hits, their analogues and other compounds. The true share with any hit is near 9.2%.
ELG1 DNA repair: qHTS screen for small molecules that inhibit ELG1-dependent DNA repair in human embryonic kidney (HEK293T) cells expressing luciferase-tagged ELG1 | HEK293T ELG1-luciferase reporter, luminescence, 16 h; DNA damage induced by 5-fluorouridine | Potency, µM (top dose mostly 46.1 µM), for inactives: top-dose activity change, negative = inhibition, most hits filed as inhibitors | hit rate 2.3% among 330,000; further: on the % scale 0 is the no-effect control and ±100 the full control effect; nearly all actives have a fitted effect of over 55% in size
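5-Fluorouridine DNA damage + compound/DMSO, 2,000 cells/well, 16 h, 37 °C/5% CO2. ONE-Glo, 30 min RT, luminescence. Readout = decrease in reporter signal.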
ELG1 genotoxic: qHTS screen for small molecules that induce genotoxicity in human embryonic kidney (HEK293T) cells expressing luciferase-tagged ELG1; HEK293T ELG1-luciferase reporter, luminescence, 16 h; AID 504466, 2011; Potency, µM (series often up to 46 µM), without a hit: at the top dose activity change, positive = activation, actives largely listed as activators; hit rate 1.3% among 330,000; further: % of control where 0% means no effect; nearly all actives have a fitted effect of over 60% in size
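Luminescence read-out: rising ELG1-luciferase signal, reflecting elevated ELG1 protein under genetic stress, flags genotoxic compounds. Cells were treated for 16 hr at 37 °C before ONE-Glo detection.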
NPC1 promoter act: qHTS Assay for NPC1 Promoter Activators; Huh7 NPC1 promoter luciferase reporter, 24 h; Potency, µM (top dose mostly 9.22 µM), inactives show at the highest dose activation, most hits filed as activators; hit rate 2.4% among 320,000; AID 485313, 2010; further: % of control where 0% means no effect; nearly all actives have a fitted effect of over 60% in size
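Readout is luciferase luminescence, reflecting NPC1 promoter activation in stably transfected Huh7 cells after 24 h compound exposure at 37 °C in reduced-serum medium with 10% FBS.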
FLuc counter: qHTS profiling assay for firefly luciferase inhibitor/activator using purifed enzyme and Km concentrations of substrates (counterscreen for miR-21 project) | purified FLuc, Km substrates, luminescence inhibition | Potency, µM (top dose mostly 57.5 µM), without a hit: at the highest dose activity change, negative = inhibition, usual class: inhibitors | hit rate 6.9% among 360,000 | AID 588342, 2011;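 further: plate controls were vehicle for no effect and reference inhibitor for full effect; nearly all actives have a fitted effect of over 55% in size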
Target sequence (P08659 whole entry, looked up): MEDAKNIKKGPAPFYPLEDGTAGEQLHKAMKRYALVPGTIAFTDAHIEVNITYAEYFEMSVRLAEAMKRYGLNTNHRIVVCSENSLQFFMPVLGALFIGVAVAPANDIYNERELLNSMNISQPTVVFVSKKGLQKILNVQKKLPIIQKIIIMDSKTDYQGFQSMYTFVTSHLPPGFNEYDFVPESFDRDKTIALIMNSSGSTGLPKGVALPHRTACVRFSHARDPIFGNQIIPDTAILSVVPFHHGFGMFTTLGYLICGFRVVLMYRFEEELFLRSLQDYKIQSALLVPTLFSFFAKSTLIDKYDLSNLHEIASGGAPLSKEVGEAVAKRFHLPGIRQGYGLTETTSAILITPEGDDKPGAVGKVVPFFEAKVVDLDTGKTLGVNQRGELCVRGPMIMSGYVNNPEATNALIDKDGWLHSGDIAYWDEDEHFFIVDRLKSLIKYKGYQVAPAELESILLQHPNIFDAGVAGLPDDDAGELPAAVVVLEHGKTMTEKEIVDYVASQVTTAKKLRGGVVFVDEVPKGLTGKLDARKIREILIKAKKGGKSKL
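Biochemical qHTS of compounds, final roughly 60 µM downward over six points, against 10 nM purified firefly luciferase using Km concentrations of substrates (10 uM D-luciferin, 10 uM ATP) in Tris acetate pH 7.5 buffer; luminescence output.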
Rab9 promoter act: qHTS Assay for Rab9 Promoter Activators; Huh7 Rab9 promoter-luciferase reporter, luminescence, 24 h; Potency, µM (highest dose often 9.22 µM), for the others: at the top dose activation, negative = inhibition, hits mostly activators; hit rate 2.8% among 320,000; further: % of control where 0% means no effect; nearly all actives have a fitted effect of over 60% in size
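Promoter activation is measured as luciferase luminescence in Huh7 cells stably transfected with a Rab9 promoter–luciferase construct, following 24 h compound exposure at 37 °C and 10 min reagent incubation at ambient temperature.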
SMN2 splice up: qHTS Assay for Enhancers of SMN2 Splice Variant Expression; HEK293 SMN2-luciferase splicing reporter, luminescence, 30-36 h; Potency, µM (top dose mostly 46.1 µM), without a hit: top-dose activity change, positive = activation, actives largely listed as activators; hit rate 2.8% among 210,000; further: % of control where 0% means no effect; nearly all actives have a fitted effect of over 55% in size
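HEK293 cells carry an SMN2 minigene-luciferase reporter in which exon 7 inclusion puts luciferase in frame. Cells were seeded at 2000 cells/well, attached for 10-12 hours, then exposed to compounds for 30-36 hours at 37C before ONE-Glo luminescence.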
* hit, by the source's call; ? = inconclusive; / = no result given. The call rests on the fitted dose curve; in most records, active means well fitted curve in the direction sought with a large enough effect; inconclusive means small, poorly fitted or top-dose-only effect, or another doubt; inactive means no such curve, though single readings can be large; an effect the other way counts as inactive or inconclusive. Potency means the concentration at half of the fitted maximal effect.

SMILES | ELG1 DNA repair | ELG1 genotoxic | NPC1 promoter act | FLuc counter | Rab9 promoter act | SMN2 splice up
O=C(c1ccc(CSc2ccccc2)cc1)N1CCN(c2ccccc2)CC1 | -18% | -5% | 0% | -12% | -3% | 7%
COc1ccc(C(=O)NCCS(=O)(=O)NCc2ccc(F)cc2)cc1 | 18% | -5% | 11% | 0% | -3% | /
CN(C)CCCN(C(=O)c1ccc(S(=O)(=O)N2CCCCCC2)cc1)c1nc2ccc(F)cc2s1 | 8.2µM* | 24% | 7% | 6% | 10% | /
Cc1ccc(Nc2c(-c3ccc(N(C)C)cc3)nc3ccccn23)cc1 | / | / | / | 7.6µM* | / | 15%
COc1cc2c(cc1O)C(Cc1ccc(O)cc1)[N+](C)(C)CC2 (stereo not given) | / | / | / | / | / | -1%
COc1cccc(-c2nn(-c3ccc(C)cc3)cc2C(=O)NCC2CCCO2)c1 (stereo not given) | -29% | -5% | -1% | 9.5µM* | 13% | /
c1ccc(OCc2nc3ccccc3s2)cc1 | ? | ? | 2.5µM* | 3.4µM* | 2.8µM* | 13µM*
CC(C)OC(=O)CC(=O)CSc1nc2c(cc1C#N)CCC2 | ? | 1% | -5% | 19µM* | 3% | -19%
Cc1c(C(=O)Nc2nnc(C3CC3)s2)oc2ccccc12 | ? | ? | 3.5µM* | 4.8µM* | 2.2µM* | /
N#C/C(=C(/O)c1ccc(-c2cccc([N+](=O)[O-])c2)o1)c1nc2ccccc2s1 | -7% | -4% | 8% | 3µM* | 17% | 2%
N#Cc1cnc2cc(-c3ccccc3)nn2c1N | ? | 13% | ? | ? | ? | /
Cc1ccc(N(C)S(=O)(=O)c2cccc(C(=O)N(C)Cc3cnn(-c4ccccc4)c3)c2)cc1 | 16µM* | -8% | -7% | 0% | -5% | /
CC1=C(C(=O)Nc2ccc(C(=O)NCCCN3CCCCC3)cc2)SCCO1 | 25% | 1% | -1% | 3% | -4% | /
COCc1cc([C@@H]2C[C@H]3CN(c4ccccc4)C(=O)[C@]34CCCN24)ccc1OC | 15µM* | -4% | -6% | -1% | -11% | /
CCCCCCCC/C=C\CCCCCCCCOC[C@H](COP(=O)([O-])OCC[N+](C)(C)C)OC(C)=O | / | / | / | / | / | -2%
O/N=C\c1ccc(-c2ccccc2)o1 | ? | 15% | 22% | 13µM* | 24% | 13µM*
Cc1ccc2nc(N/C(=N/S(=O)(=O)c3ccc(F)cc3F)c3ccccc3)sc2c1 | ? | 11% | 1% | ? | 11% | /
O=c1c(Cl)c(N2CCCCC2)cnn1-c1nc2ccccc2[nH]1 | ? | ? | ? | 0.38µM* | 0.11µM* | -63%
COc1ccc(/C(N)=N/OC(=O)c2ccc3c(c2)OCO3)cc1 | ? | ? | ? | 2.1µM* | ? | 11µM*
Cc1ccc(S(=O)(=O)N2CCCC2=O)c(C)c1N(C)S(C)(=O)=O | 7% | 1% | -2% | 0% | 7% | /
COc1ccc(/C=N/NC(=O)CSCC(=O)Nc2ccccc2)cc1OC | -20% | 1% | 0% | -23% | 4% | /
Cc1ccc(C2=NN(S(C)(=O)=O)C(c3ccc4c(c3)OCO4)C2)cc1 (stereo not given) | ? | 5.2µM* | 3.5µM* | 1.7µM* | 2.5µM* | 18µM*
Cn1nc(C(=O)OCC(=O)Nc2ccc(Cl)cc2Cl)c2ccccc2c1=O | 14% | 1% | -5% | -1% | -1% | /
NC(=O)c1ccccc1NC(=O)c1ccc2c(c1)OCO2 | ? | ? | 1µM* | 7.6µM* | 1.8µM* | /
COc1ccccc1N1CCN(C(=O)c2ccc(COc3cccc4c3OC(C)(C)C4)cc2)CC1 | ? | 0% | -4% | 1% | -1% | /
SMILES | ELG1 DNA repair | ELG1 genotoxic | NPC1 promoter act | FLuc counter | Rab9 promoter act | SMN2 splice up
O=Cc1ccc(Cl)cc1 | / | / | / | / | / | 4%
COc1ccc(Cn2c(C(=O)O)c(CNCC(C)c3ccccc3)c3ccc(OC)cc32)cc1 (stereo not given) | / | / | / | -7% | / | /
Cc1ccc(SCCC(=O)NNC(=O)c2ccccc2F)cc1 | 15% | 0% | / | / | / | /
CCC(C)(C)NC(=O)C(c1ccc(C)cc1)N(CCN1CCOCC1)C(=O)CNC(=O)c1cccs1 (stereo not given) | 8% | -1% | -4% | -5% | 11% | /
CCS(=O)(=O)N1Cc2ccccc2CC1C(=O)Nc1nnc(C2CC2)s1 (stereo not given) | -7% | -1% | 0% | -5% | 2% | -7%
COc1ccccc1CNC(=O)COc1ccccc1C(=O)c1cnn(-c2ccccc2)c1 | ? | 7% | 16% | 9.5µM* | 17% | /
Cc1ccc(S(=O)(=O)N(C)C)cc1NC(=O)COc1ccc(-c2nnco2)cc1 | -7% | -2% | -6% | 17µM* | -2% | /
CCC(COC)Oc1cc(NCc2ccccc2)c2ncn(C(C)C)c2c1 (stereo not given) | 18µM* | -14% | 11% | 1% | 1% | /
CCOCCCNC(=O)C(c1ccccc1)N(Cc1ccc2c(c1)OCO2)C(=O)c1ccc(NC(C)=O)cc1 (stereo not given) | / | / | / | 0% | / | 5%
CCN(CC)S(=O)(=O)c1ccc2oc(Nc3ccc(OC)cc3OC)nc2c1 | -23% | -13% | 0% | -8% | 1% | /
CCOc1cccc(NC(=O)/C(C#N)=C/c2cccnc2)c1 | -3% | 0% | -6% | 17µM* | -1% | /
COc1ccccc1OCc1nc2ccccc2[nH]1 | ? | ? | 2.5µM* | 11µM* | 2µM* | 11µM*
O=C(Nc1cccc([N+](=O)[O-])c1)c1ccc(-c2ccccc2)cc1 | 29% | 5% | 12% | -16% | 26% | 2%
COc1cccc2cc(CC(=O)c3cc(C)ccc3C)c(=O)oc12 | -1% | -3% | 25% | 15µM* | 23% | /
Cc1nn(-c2ccc(N3CCOCC3)nn2)c(C)c1CCC(=O)NCc1ccc(OC(C)C)cc1 | / | / | / | -2% | / | /
O=C(CCN1C(=O)c2ccccc2C1=O)Nc1ccc(-c2cn3ccsc3n2)cc1 | ? | ? | ? | 2.7µM* | 2.2µM* | ?
COc1ccc(NC(=O)c2ccc3ccccc3c2)cc1 | ? | 2.3µM* | 0.71µM* | 0.85µM* | 0.71µM* | /
CCc1ccc(/C=C/C(=O)c2ccc(S(=O)(=O)N(C)C)cc2)cc1 | 3% | 1% | 2% | -10% | 6% | -30%
CC(=O)Nc1sc(N/N=C\c2ccco2)nc1-c1cccs1 | -2% | 2% | -2% | 17µM* | 16% | -11%
O=C(COc1ccccc1)Nc1cccc(-c2ccc(N3CCOCC3)nn2)c1 | ? | 2.3µM* | 1.8µM* | 1.9µM* | 1.3µM* | /
Cn1c(CN2CCOCC2)nnc1SCC(=O)Nc1ccc2c(c1)OCCO2 | 19% | 7% | 16% | 1% | -3% | 8.9µM*
O=C(CCCc1ccccc1)Nc1ccc(Br)cc1F | ? | ? | ? | ? | 25% | /

Screening results: PubChem BioAssay, National Center for Advancing Translational Sciences (NCATS)
